We go through 64 molecules from PubChem BioAssay AID2330 (Broad Institute, 2010).

The campaign covered roughly 37,000 compounds. About 2,800 (7.6%) were called active. About 1% were inconclusive and are not listed. The list comes from a sample in which actives are over-represented; it also holds similar structures and randomly drawn compounds. A number with no mark means an inactive call. No stated cut-off is given here; in the data, active means inhibition above about 80%; inconclusive means no clear call, values can overlap the other calls; inactive means below that.

The test is described as follows: NOMO-1 AML cell viability reduction, primary screen, STK33 inhibitor project, CellTiter-Glo luminescence (AID 2330). The following applies: NOMO-1 AML viability, 72 h, hits give high values, concentration not given here. (In general: In ATP-based viability assays light output follows the ATP content of the culture.)
As usually defined, the inhibition is the change of the read-out against control, counted positive when it falls. Take `C[C@@H]1CN([C@H](C)CO)C(=O)c2cc(NC(=O)Nc3ccc4c(c3)OCO4)ccc2O[C@H]1CN(C)Cc1ccc(-c2ccccc2)cc1`: the inhibition was 113% (active).

Take `CNC[C@H]1Oc2ccc(NS(=O)(=O)c3ccc(F)cc3)cc2CC(=O)N([C@H](C)CO)C[C@H]1C`: the inhibition was -15.6%.

Take `C[C@@H]1CN([C@H](C)CO)C(=O)c2cccc(NS(=O)(=O)c3ccc(Cl)cc3)c2O[C@@H]1CN(C)Cc1ccc(Cl)c(Cl)c1`: the inhibition is 33.7%.

On to `COC(=O)CSc1nnc(-c2ccc(Cl)cc2)n1-c1ccc(Br)cc1`, for which the inhibition is 95.1% (active).

As to `Cc1ccc(S(=O)(=O)N(C)C[C@H]2Oc3ccc(NC(=O)Nc4cccc5ccccc45)cc3CC(=O)N([C@H](C)CO)C[C@H]2C)cc1`, the inhibition is 23.8%.

Turning to `C[C@@H]1CC[C@]2(C(=O)O)CC[C@]3(C)C(=CCC4[C@@]5(C)CC[C@H](O)[C@](C)(C(=O)O)C5CC[C@]43C)C2[C@]1(C)O` (some centres undefined), the inhibition was 29.2%.

Take `COc1ccc2nc(SCC(=O)Nc3ccc(I)cc3)[nH]c2c1`: the inhibition was 6.89%.

`Cc1ccc(C23CC4CC(CC(CN)(C4)C2)C3)cc1C`: the inhibition was 116% (active).

With `Cc1cc(C)cc(OCC(=O)Nc2cccc(-c3nnc(-c4ccccc4)o3)c2)c1`, the inhibition was 42.7%.

`C[C@@H]1CN([C@@H](C)CO)C(=O)c2cc(NC(=O)C3CCCCC3)ccc2O[C@@H]1CN(C)S(=O)(=O)c1ccc(F)cc1`: the inhibition was -1.45%.

Take `C[C@H](CO)N1C[C@H](C)[C@H](CN(C)C)Oc2c(NC(=O)C3CCOCC3)cccc2C1=O`: the inhibition was -4.27%.

Consider `Oc1ccc(CN2CCCC2)c2cccnc12`, for which the inhibition is 141% (active).

With `COc1ccccc1NC(=O)CSc1nc2cc3ccccc3cc2[nH]1`, the inhibition was 108% (active).

Take `O=C(CN(C1CCCCC1)S(=O)(=O)c1ccc(Cl)cc1)Nc1ccccc1C(F)(F)F`: the inhibition is 25.5%.

`CC(C)NC(=O)N(C)C[C@H]1Oc2c(NS(C)(=O)=O)cccc2C(=O)N([C@@H](C)CO)C[C@H]1C`: the inhibition is 12.9%.

For `Cc1noc(C)c1NC(=O)Nc1ccc2c(c1)CC(=O)N([C@H](C)CO)C[C@@H](C)[C@@H](CN(C)Cc1ccc(C(F)(F)F)cc1)O2`, the inhibition was 25.7%.

In the case of `Cc1cc(Cl)ccc1NC(=O)CN(c1ccc(Cl)c(Cl)c1)S(C)(=O)=O`, the inhibition was 16%.

With `Cc1ccc(C)c(S(=O)(=O)NC(C)C(=O)Nc2ccc(Br)cc2F)c1` (centres undefined), the inhibition was 1.68%.

As for `NC(CC(=O)Nc1ccc(Cl)cc1)C(=O)O` (centres undefined), the inhibition is 16.1%.

As for `COc1ccc(NC(=O)CN2CCN(S(=O)(=O)c3ccc4ccccc4c3)CC2)cc1`, the inhibition was 8.78%.

On to `C[C@H]1CN([C@@H](C)CO)C(=O)c2cc(NC(=O)Nc3ccc4c(c3)OCO4)ccc2O[C@@H]1CN(C)CC1CCCCC1`, for which the inhibition was 31.9%.

As for `Cc1ccc(S(=O)(=O)Nc2ccc3c(c2)C(=O)N([C@@H](C)CO)C[C@H](C)[C@H](CN(C)C(=O)Nc2ccc(C(F)(F)F)cc2)O3)cc1`, the inhibition was 4.18%.

For the molecule `COc1cc(C(C)=O)ccc1OCC(O)Cn1nc(C)cc1C` (centres undefined), the inhibition is 10.2%.

Consider `COC(=O)C1=C[C@H](O[C@@H]2O[C@H](CO)[C@@H](O)[C@H](O)[C@H]2O)C[C@H]2[C@]3(C)C[C@@H](c4ccoc4)OC(=O)[C@H]3CC[C@@]12C`, for which the inhibition is 22.8%.

As for `CC(C)NC(=O)Nc1cccc2c1O[C@H](CN(C)CC1CCCCC1)[C@H](C)CN([C@H](C)CO)C2=O`, the inhibition is 7.14%.

With `CC(C)NC(=O)Nc1ccc2c(c1)C(=O)N([C@@H](C)CO)C[C@@H](C)[C@H](CN(C)C(=O)NC1CCCCC1)O2`, the inhibition was 30.5%.

Turning to `O=C(CSc1nc(O)cc(=O)n1-c1ccccc1F)Nc1ccc(Cl)cc1Cl`, the inhibition is 9.63%.

In the case of `O=C(Nc1ccc(Cl)cc1C(=O)NCc1ccco1)c1ccco1`, the inhibition was 31.2%.

`CC(C)NC(=O)Nc1ccc2c(c1)C(=O)N([C@@H](C)CO)C[C@@H](C)[C@H](CN(C)Cc1ccc(Cl)c(Cl)c1)O2`: the inhibition is 44.5%.

As for `COc1ccc(OC)c(NC(=O)CSc2n[nH]c(-c3ccncc3)n2)c1`, the inhibition was 14.4%.

As for `COc1ccc(S(=O)(=O)Nc2ccc3c(c2)C(=O)N([C@@H](C)CO)C[C@@H](C)[C@H](CN(C)S(=O)(=O)c2cccs2)O3)cc1`, the inhibition is -10.4%.

For the molecule `Cc1ccc(-n2nnnc2-c2cnn(-c3ccccc3)c2C)cc1`, the inhibition is 29.6%.

Turning to `C[C@@H]1CN([C@H](C)CO)C(=O)Cc2cc(NC(=O)C3CCCCC3)ccc2O[C@H]1CN(C)S(=O)(=O)c1ccc(Cl)cc1`, the inhibition was 28.6%.

Regarding `Cc1noc(C)c1NC(=O)Nc1cccc2c1O[C@@H](CN(C)Cc1ccc3c(c1)OCO3)[C@@H](C)CN([C@@H](C)CO)C2=O`, the inhibition is 13.5%.

`C[C@@H]1CN([C@@H](C)CO)C(=O)c2cccc(NC(=O)c3ccc(-c4nccs4)cc3)c2O[C@H]1CN(C)C(=O)Nc1ccccc1`: the inhibition is -9.67%.

As for `C[C@H](CO)N1C[C@H](C)[C@H](CN(C)Cc2ccc3c(c2)OCO3)Oc2c(NC(=O)NC3CCCCC3)cccc2C1=O`, the inhibition was 42.4%.

As for `Cc1ccc(S(=O)(=O)Nc2ccc3c(c2)C(=O)N([C@@H](C)CO)C[C@@H](C)[C@@H](CN(C)Cc2ccc(C(=O)Nc4ccccc4N)cc2)O3)cc1`, the inhibition is 110% (active).

With `C[C@H]1CN([C@@H](C)CO)C(=O)c2cc(NC(=O)Nc3ccc4c(c3)OCO4)ccc2O[C@H]1CN(C)S(=O)(=O)c1ccc(F)cc1`, the inhibition was 18.9%.

Take `COc1ccc(NC(=O)N(C)C[C@@H]2Oc3c(NC(=O)NC4CCCCC4)cccc3C(=O)N([C@H](C)CO)C[C@H]2C)cc1`: the inhibition was -1.16%.

As to `C[C@@H]1CN([C@H](C)CO)C(=O)c2cccc(NS(C)(=O)=O)c2O[C@@H]1CN(C)C(=O)Nc1cccc2ccccc12`, the inhibition is -9.1%.

Regarding `COc1ccc(CN(C)C[C@H]2Oc3c(NC(=O)c4cnccn4)cccc3C(=O)N([C@H](C)CO)C[C@@H]2C)cc1`, the inhibition was 5.98%.

Turning to `O=C(CSc1nnc(-c2ccccc2)n1-c1ccc(Cl)cc1)Nc1ccc(Cl)cc1`, the inhibition was 83.3% (active).

As to `Cc1ccc(S(=O)(=O)N(C)C[C@@H]2Oc3ccc(NC(=O)Nc4ccc5c(c4)OCO5)cc3C(=O)N([C@@H](C)CO)C[C@@H]2C)cc1`, the inhibition is 45.7%.

Take `C[C@H](CO)N1C[C@H](C)[C@H](CN(C)C)Oc2ccc(NC(=O)Nc3ccc(F)cc3)cc2CC1=O`: the inhibition was -3.06%.

For `C[C@H](CO)N1C[C@H](C)[C@H](CN(C)Cc2ccc(C(F)(F)F)cc2)Oc2ccc(N(C)C)cc2CC1=O`, the inhibition is 14.9%.

Turning to `C[C@H](CO)N1C[C@H](C)[C@@H](CN(C)Cc2ccc(C(=O)Nc3ccccc3N)cc2)Oc2c(NC(=O)c3ccc(-c4nccs4)cc3)cccc2C1=O`, the inhibition is 138% (active).

Regarding `COc1cccc2cc(C(=O)C3C(=O)C(=O)N(CCN4CCOCC4)C3c3ccc(F)cc3)oc12` (centres undefined), the inhibition is -8.3%.

For the molecule `C[C@@H]1CN([C@H](C)CO)C(=O)Cc2cc(NC(=O)Nc3cccc4ccccc34)ccc2O[C@@H]1CN(C)Cc1ccc(C(=O)O)cc1`, the inhibition is 20.5%.

Regarding `COc1ccc(S(=O)(=O)Nc2cccc3c2O[C@@H](CN(C)S(=O)(=O)c2c(C)noc2C)[C@@H](C)CN([C@H](C)CO)C3=O)cc1`, the inhibition was 0.67%.

Regarding `CC(C)NC(=O)Nc1ccc2c(c1)C(=O)N([C@@H](C)CO)C[C@@H](C)[C@H](CN(C)Cc1ccc(-c3ccccc3)cc1)O2`, the inhibition was 36.3%.

For the molecule `C[C@@H]1CN([C@@H](C)CO)C(=O)c2cc(NS(C)(=O)=O)ccc2O[C@H]1CN(C)C(=O)Nc1ccc(F)cc1`, the inhibition was 37.9%.

Consider `C[C@@H]1CN([C@H](C)CO)C(=O)Cc2cc(NS(C)(=O)=O)ccc2O[C@@H]1CN(C)C(=O)Nc1ccc2c(c1)OCO2`, for which the inhibition was -3.88%.

As for `Cc1c(Cl)cccc1NC(=O)Cn1cc(C(=O)c2cccs2)c2ccccc21`, the inhibition is 88.1% (active).

In the case of `C[C@H]1CN([C@@H](C)CO)C(=O)Cc2cc(NS(=O)(=O)c3cccs3)ccc2O[C@@H]1CN(C)Cc1ccc(Oc2ccccc2)cc1`, the inhibition was 78.4%.

Take `O=C(CSc1nc2sc3c(c2c(=O)[nH]1)CCC3)Nc1ccccc1C(F)(F)F`: the inhibition was 26%.

Consider `Cn1nnc2cc(C(=O)N(CCO)c3ccccc3)ccc21`, for which the inhibition was -5.36%.

Consider `Cc1ccc(S(=O)(=O)N(C)CC(=O)Nc2ccc(C#N)cc2)cc1`, for which the inhibition is -13.1%.

With `Cc1ccc(S(=O)(=O)NCC(=O)N2CCN(c3ccccn3)CC2)cc1`, the inhibition is -2.49%.

Consider `Cc1ccccc1NC(=O)CSc1nnc(-c2ccc([N+](=O)[O-])cc2)n1C`, for which the inhibition was -7.25%.

Take `C[C@@H]1CN([C@H](C)CO)C(=O)Cc2cc(NC(=O)c3ccncc3)ccc2O[C@H]1CN(C)S(=O)(=O)c1cccs1`: the inhibition is 13.9%.

As for `COC(=O)C(C)N(C#N)c1nc(C)nc(C)n1` (centres undefined), the inhibition was 113% (active).

As to `C[C@H]1CN([C@@H](C)CO)C(=O)c2cccc(NC(=O)Nc3ccccc3)c2O[C@H]1CN(C)Cc1ccc(Oc2ccccc2)cc1`, the inhibition was 18.8%.

With `Cc1ccc(Cl)cc1NC(=O)CN(c1cccc(Cl)c1C)S(C)(=O)=O`, the inhibition was 47.6%.

For the molecule `C[C@H](CO)N1C[C@H](C)[C@@H](CN(C)C(=O)Nc2ccc3c(c2)OCO3)Oc2c(cccc2N(C)C)C1=O`, the inhibition is 13.3%.
